From PubChem BioAssay (NCATS)
Inconclusive results are not listed. Activity calls are given as the source filed them. The call rests on the fitted dose curve; in most records, active means well fitted inhibition curve with a large enough effect; inconclusive means small, poorly fitted or top-dose-only effect; inactive means no such curve, though single readings can be large or run the other way.

assay: Primary qHTS for inhibitors of La Crosse Virus (LACV) - induced cell death in SH-SY5Y cells (AID 1508616); settings: SH-SY5Y LACV cytopathicity rescue, ATP luminescence, 6 d; series mostly up to 9.63 µM; activity change: at the top concentration;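 on activity change: top concentration of the series differs between compounds; 0% = infected DMSO wells and 100% = uninfected DMSO wells; higher means more rescue of cells from virus-induced death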
Method in brief: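 Cytopathicity rescue screen: compounds pinned onto SH-SY5Y cells, which are then infected with LACV (MOI 0.01) and held 6 days at 37C. Percent activity is scaled between infected DMSO control and uninfected DMSO control.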
Potency means the concentration at half of the fitted maximal effect.

| Structure (SMILES) | activity change | Potency |
| --- | --- | --- |
| CCCN(CC1CC1)c1nc(C)nc(Nc2c(Cl)cc(Cl)cc2Cl)c1Cl | 98% (inactive) | – |
| Nc1nc(SCc2ccc([N+](=O)[O-])cc2)c2ncn([C@@H]3O[C@H](CO)[C@@H](O)[C@H]3O)c2n1 | -13.1% (inactive) | – |
| Nc1ncnc2c1ncn2[C@@H]1O[C@H](COP(=O)(O)OP(=O)(O)OP(=O)(O)OP(=O)(O)OC[C@@H]2O[C@H](n3cnc4c(N)ncnc43)[C@@H](O)[C@H]2O)[C@@H](O)[C@H]1O | -5.92% (inactive) | – |
| O=C(O)c1cc(=O)c2c(Cl)cc(Cl)cc2[nH]1 | -11.2% (inactive) | – |
| Oc1ccc(C2CNCc3sccc32)cc1O (configuration not stated) | -26.3% (inactive) | – |
| COc1cc(OC)c(/C=C2/C(=O)Nc3ccccc32)c(OC)c1 | – | 891 nM (active) |
| NC(=O)C1=CN(C2OC(COP(=O)(O)OP(=O)(O)OC[C@H]3O[C@@H](n4cnc5c(N)ncnc54)[C@H](OP(=O)(O)O)[C@@H]3O)C(O)C2O)C=CC1 (some centres not stated) | -6.8% (inactive) | – |
| CNC(=O)[C@H]1O[C@@H](n2cnc3c(NCc4ccc(N)cc4)ncnc32)[C@H](O)[C@@H]1O | -13.6% (inactive) | – |
| O=C(O)c1cc([N+](=O)[O-])ccc1NCCCc1ccccc1 | 3.03% (inactive) | – |
| CC(=O)SCC[N+](C)(C)C | 39.8% (inactive) | – |
| CNc1ncnc2c1ncn2[C@@H]1O[C@H](CO)[C@@H](O)[C@H]1O | 7.58% (inactive) | – |
| NC(CCCP(=O)(O)O)C(=O)O (configuration not stated) | 10% (inactive) | – |
| Cc1cc2c(cc1Cl)N(C(=O)Nc1ccc(Oc3cccnc3C)nc1)CC2 | 115% (inactive) | – |
| C[N+]1(C)CCC(OC(=O)C(c2ccccc2)c2ccccc2)CC1 | -10.6% (inactive) | – |
| Fc1cccc(/C=N/N=C/c2cccc(F)c2)c1 | 7.86% (inactive) | – |
| COc1ccccc1CNCCCCCCNCCCCCCCCNCCCCCCNCc1ccccc1OC | -9.25% (inactive) | – |
| CCCCCCCCCCCCCCCC(=O)OC(CC(=O)O)C[N+](C)(C)C (configuration not stated) | 8.44% (inactive) | – |
| O=C(O)CNC(=O)C(CS)Cc1ccccc1 (configuration not stated) | 18.3% (inactive) | – |
| Oc1cc2c(cc1O)CN(C(=S)NCCc1ccc(Cl)cc1)CCC2 | – | 2240 nM (active) |
| CCN(CC)c1ncnc2c1ncn2[C@@H]1O[C@H](COP(=O)(O)OP(=O)(O)C(Br)(Br)P(=O)(O)O)[C@@H](O)[C@H]1O | -1.36% (inactive) | – |
| Cc1ccc(S(=O)(=O)/C=C/C#N)cc1 | – | 1410 nM (active) |
| C=CC(C)=C[C@@]1(C)SC(=O)C(C)=C1O | -4.04% (inactive) | – |
| C[C@@H](CN1CCC(Cc2ccccc2)CC1)[C@@H](O)c1ccc(O)cc1 | 11.6% (inactive) | – |
| Clc1ccc(N2CCN(Cc3cc4ccccn4n3)CC2)cc1 | 0.209% (inactive) | – |
| CCCCCCCC/C=C\CCCCCCCC(=O)NCCO | 3.21% (inactive) | – |
| COc1ccc(NC(=O)/C=C/c2ccc(Cl)cc2)cc1 | 56.5% (inactive) | – |
| N#C/C(=C\c1ccc(-c2cc(Cl)ccc2Cl)o1)C(=O)Nc1cccc2ncccc12 | 25.9% (inactive) | – |
